From PubChem BioAssay (NCATS) come the findings set out here.

Molecules are shown by their SMILES. Results filed as inconclusive are left out. Active and inactive are the calls of the source. The call rests on the fitted dose curve; in most records, active means well fitted inhibition curve with a large enough effect; inconclusive means small, poorly fitted or top-dose-only effect; inactive means flat fitted curve, though single readings scatter.
On the % scale 0 is the no-effect control and ±100 the full control effect; potency means the concentration at half of the fitted maximal effect.

This test deals with NIH3T3. Description: Cytotoxic Profiling of Annotated Libraries Using Quantitative High-Throughput Screening (AID 1296008). Further: nearly all actives have a fitted effect of over 60% in size. The note with it: Five cell lines viability, CellTiter-Glo ATP luminescence, 48-72 h; max response: active compounds read low. In a few lines: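 Cells exposed to compounds for 48 or 72 hr at 37 degrees Celsius. Viability read as ATP-coupled luminescence with CellTiter-Glo after 10 min at room temperature.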
Regarding `CO[C@H]1/C=C/[C@@](C)(O)/C=C/C(=O)O[C@H](C)[C@@H](C)CC/C=C/1C`, the Potency is 3.21 µM (active).

Take `CC(O)/C=C/C1OC(=O)CC1Nc1ccc(C(=O)O)cc1` (centres undefined): the molecule was classed as inactive.

Take `CC/C=C\C/C=C\C/C=C\CCCCCCCC(=O)OCC(O)COC1OC(CO)C(O)C(O)C1O` (centres undefined): the max response was -3.16% (inactive).

With `C/C=C1\[C@H](O[C@@H]2O[C@H](CO)[C@@H](O)[C@H](O)[C@H]2O)OC=C2C(=O)OCCc3ccc(O)c(c3)Oc3ccc(cc3)CCOC(=O)C[C@H]21`, the max response was -1.53% (inactive).

In the case of `CC(=O)OC[C@@]12C(=O)C[C@@H](C)[C@]3(C[C@@H](c4ccoc4)O[C@H]3OC(C)=O)[C@H]1CCC[C@]21CO1`, the max response is 3.02% (inactive).

With `N[C@@]1(C(=O)O)CC[C@H]2[C@H](C(=O)O)[C@H]21`, the max response is 4.48% (inactive).

As for `CC[C@@](C)(Nc1ccnc(-c2c[nH]c3ncccc23)n1)C(=O)NCC(F)(F)F`, the Potency was 14.6 µM (active).

On to `CCOc1cc(N2CCC(O)CC2)ccc1Nc1ncc2c(n1)N(C1CCCC1)CCC(=O)N2C`, for which the Potency is 4.11 µM (active).

Turning to `COC1CC(O[C@H]2CC[C@@]3(C)C(=CC[C@]4(O)C3[C@H](OC(C)=O)[C@@H](OC(=O)c3ccccc3)[C@]3(C)[C@@H](C(C)=O)CC[C@@]34O)C2)OC(C)C1OC1CC(OC)C(OC2CC(OC)C(OC3OC(C)C(OC4OC(CO)C(O)C(O)C4O)C(OC)C3O)C(C)O2)C(C)O1` (some centres undefined), the max response was -0.853% (inactive).

With `CC(C)C(CO)Nc1nc(Nc2ccc(C(=O)O)c(Cl)c2)c2ncn(C(C)C)c2n1` (centres undefined), the max response was -3.63% (inactive).

`CC1OC(O[C@H]2CC[C@@]3(C)C(CC[C@]4(C)C3CC=C3C5CC(C)(C)CC[C@]5(C(=O)OC5OC(CO)C(OC6OC(COC7OCC(O)C(O)C7O)C(O)C(O)C6O)C(O)C5O)CC[C@]34C)C2(C)C)C(O)C(O)C1OC1OCC(OC2OCC(O)C(O)C2O)C(O)C1O` (some centres undefined): the max response is -4.7% (inactive).

Consider `CCN1CCN(Cc2ccc(Nc3ncc(F)c(-c4cc(F)c5nc(C)n(C(C)C)c5c4)n3)nc2)CC1`, for which the max response is 1.34% (inactive).

On to `O=S(=O)(NCC1CC1)c1ccc(Nc2nccc(N3CCCc4cc(O)ccc43)n2)cc1`, for which the Potency was 5.8 µM (active).

With `CCNC(=O)Nc1ccc(-c2nc3c(c(N4CCOC[C@@H]4C)n2)CCN(c2ncccn2)C3)cc1`, the Potency was 1.03 µM (active).
